For 55 compounds, INHIBITION results are on record in ChEMBL document CHEMBL4513216, “Probing the Open Global Health Chemical Diversity Library for Multistage-Active Starting Points for Next-Generation Antimalarials” (ACS Infect Dis, 2020).

The whole screen tested about 65,000 compounds, of which about 2,100 (3.2%) showed an effect of 50% or more. The median lay at about -52%. The entries come from a sample that favours strong results as a whole.

The assay relates to Plasmodium falciparum. The experiment in a line: Screen against P. falciparum Asexual Blood Stage (ABS), at 5uM. In kind it is functional, Dd2. To be noted: tested at 5 uM.
On to `O=C1CCC2(CCC(NCc3cccnc3)CC2)N1Cc1ccccc1` (stereo not given), for which the INHIBITION is reported as -16.6%.

As for `CN(C)C(=O)COC[C@]12COC[C@H]1CN(C1CCCC1)C2`, the INHIBITION is on record as -77.5%.

For `Cc1ccc(S(=O)(=O)c2ncccc2CN2CCN(C)CC2)cc1`, the INHIBITION is 24.6%.

Turning to `CCN(c1ccc(C(=O)NCc2ccnc(C)n2)cc1)C(C)C`, the INHIBITION is listed as 22.7%.

Take `Cc1csc(N2CCN(C3CCc4ccccc4C3)CC2)n1` (stereo not given): the INHIBITION is -22.1%.

Take `COC(=O)CNC(=O)c1nc(-c2ccccc2OC)c2cnccn12`: the INHIBITION is given as -115%.

On to `CC(C)c1cc(C(=O)NCCc2nc(-c3ccncc3)n[nH]2)[nH]n1`, for which the INHIBITION was found to be 66.4%.

With `Cc1nccn1CCCn1cncc1-c1ccc2c(c1)CC(C)N2C` (stereo not given), the INHIBITION is 49.8%.

Take `CCN(CC)C1CCN(C(=O)NCc2cccc(-n3cccn3)c2)C1` (stereo not given): the INHIBITION amounted to -61.3%.

`Cc1nc(CN2CCCC(NCc3cccc4ccccc34)C2)no1` (stereo not given): the INHIBITION was 58.3%.

Take `c1csc(CN2CCOCC3(CCN(C4CCOCC4)C3)C2)c1` (stereo not given): the INHIBITION is on record as 50.4%.

Regarding `O=C(c1csc(I)c1)N1CCc2c(ncn2C2CC2)C1`, the INHIBITION is recorded as -41.85%.

Regarding `Cc1ccc(N2CCN(C(=O)CN3C[C@H]4CC[C@@H]3C4)CC2=O)cc1`, the INHIBITION is recorded as -73.1%.

Consider `CN(C(=O)CSc1ncc[nH]1)C1CC1`, for which the INHIBITION is on record as -11.8%.

As for `O=C(NCc1cnc2n1CCN(Cc1ccsc1)CC2)C1CCC1`, the INHIBITION is listed as -48.2%.

With `c1ccc(COC[C@H]2CC[C@H]3[C@H](CCN3Cc3ccccn3)O2)nc1`, the INHIBITION came to -2.2%.

Consider `CO[C@@H]1CCN(Cc2cccs2)[C@H]1Cc1ccncc1`, for which the INHIBITION was -27.7%.

For `CCc1nccn1CCC(=O)N1C[C@@H]2CC[C@H]1CN(C(=O)N(C)C)C2`, the INHIBITION is -28.8%.

Regarding `Cc1nc(C)c(C(C)NCc2c(C)nn(CC(C)C)c2N(C)C)s1` (stereo not given), the INHIBITION was found to be -40.1%.

With `Cc1nc(C2CCCN2CC(=O)NCCOc2ccccc2)no1` (stereo not given), the INHIBITION is on record as -62.7%.

Consider `CC(C)(C)NC(=O)CN1CCCNCC1`, for which the INHIBITION is on record as -113%.

For `COc1ccc2[nH]c3c(c2c1)CN(c1cc(NCCO)nc(N)n1)CC3`, the INHIBITION is -52.4%.

Consider `CCCOc1c(Cl)cc(C(=O)N2CCOC23CCN(C)CC3)cc1Cl`, for which the INHIBITION amounted to -5.1%.

On to `COCCN1CCC2(CC1)CC(NC(=O)CN(C)C)c1ccccc1O2` (stereo not given), for which the INHIBITION worked out at 67.7%.

As to `NCC(=O)N1CCCC(c2cncc(Nc3ncccn3)n2)C1` (stereo not given), the INHIBITION is -81.1%.

With `Cc1noc(C(C)C)c1C(=O)NCCCN1CCCC1`, the INHIBITION is recorded as -39.2%.

For the compound `O=C(C1CCC1)N1C[C@@H]2CN(Cc3ccncc3)C(=O)[C@@H]2C1`, the INHIBITION is recorded as -74.3%.

Turning to `CC(NCc1cccnc1)c1ccc(OCC(=O)NC2CC2)cc1` (stereo not given), the INHIBITION is on record as -107%.

Take `Clc1cc(Cl)cc(OCCN2CCC(n3cncn3)CC2)c1`: the INHIBITION is 33.8%.

For `Cc1cc(S(=O)(=O)N2CCC(N3CCC(O)C3)CC2)c(Cl)cc1Cl` (stereo not given), the INHIBITION was determined as 69.3%.

Take `CC(NC(=O)NCCCN(C)S(C)(=O)=O)c1ccc(F)cc1` (stereo not given): the INHIBITION came to -109%.

For `Cc1ccc(C(=O)NCc2ccnc(N3CCN(C)CC3)c2)cn1`, the INHIBITION was -38.9%.

Regarding `COCCN1CCC2(CC1)CN(C(=O)c1ccco1)CCO2`, the INHIBITION is on record as -29.3%.

For the compound `CC(C(=O)N1CCc2sccc2C1)N1CCC(N2CCCC2)CC1` (stereo not given), the INHIBITION is 53%.

`CN(C)Cc1ccc(C(=O)N2CCCC(COc3ccc(F)cc3)C2)o1` (stereo not given): the INHIBITION is recorded as 17.1%.

For `CS(=O)(=O)NCCCN1CCCC1c1ccccc1` (stereo not given), the INHIBITION is recorded as -93.1%.

In the case of `CCN1C[C@H]2[C@@H](C1)N(S(=O)(=O)c1ccccc1F)CC[C@H]2OC`, the INHIBITION is on record as 48.5%.

In the case of `COc1cccc([C@H]2CN(CCCS(=O)(=O)N(C)C)C[C@@H]2N)c1`, the INHIBITION is reported as -56.8%.

On to `CC(C)N1CCC(CNC(=O)COc2ccc(F)cc2F)C1` (stereo not given), for which the INHIBITION was 53.3%.

With `Cc1ncsc1C(=O)NCc1ccnc(N2CCN(C)CC2)c1`, the INHIBITION was 62.9%.

On to `CCN1C(=O)CCCC12CCCN(C(=O)c1ccncc1F)C2` (stereo not given), for which the INHIBITION was -46.7%.

Turning to `CSCc1noc(CNC(=O)C2CCN(C3CCCCC3)CC2)n1`, the INHIBITION is recorded as -24.2%.

Turning to `CCN(Cc1cccc(Cl)c1)Cc1ncc(C(C)(C)C)o1`, the INHIBITION is reported as -14.1%.

Regarding `Clc1ccc(CNc2cnn(CCN3CCOCC3)c2)cc1Cl`, the INHIBITION is listed as -55.6%.

Turning to `Cc1ccc(N2CC[C@@H]3[C@@H]2CCN3C(=O)Cc2ccccc2)nn1`, the INHIBITION is recorded as -79%.

Take `O=C(CCc1ccccn1)N1CCCC(n2cncn2)C1` (stereo not given): the INHIBITION is -46.3%.

For `CC(C)n1nc(Cn2cccc2)c2c1CN(Cc1ccoc1)C2`, the INHIBITION is -92.6%.

Turning to `C=C(C)CNC1CCCN(Cc2noc(C3CC3)n2)C1` (stereo not given), the INHIBITION is reported as 32.4%.

In the case of `CCCn1nc2c(cc1=O)CN(Cc1nc(CCOC)no1)CC2`, the INHIBITION is 62.4%.

`CC(O)CN1CCC(CNCc2ccccc2C(F)(F)F)CC1` (stereo not given): the INHIBITION is 48.3%.

For `Cc1noc(Cl)c1CCC(=O)N1CCN(c2ncccn2)CC1`, the INHIBITION was -34.8%.

As to `Cc1ccc(N2C[C@@H]3CN(C(=O)c4ccccc4)CCO[C@@H]3C2)nn1`, the INHIBITION is listed as -12.5%.

For `CCc1ccccc1OCCN1C[C@@H](NS(C)(=O)=O)[C@H](C(C)C)C1`, the INHIBITION is 45.2%.

In the case of `O=C(Cn1ccc2cc(Br)ccc21)NC[C@@H]1CCCN2CCCC[C@H]12`, the INHIBITION was -14%.

Regarding `c1cncc(-c2noc(CN3CCOC(Cn4cccn4)C3)n2)c1` (stereo not given), the INHIBITION is 10.9%.
